# Assay outcomes deposited in PubChem by Broad Institute.
# These entries were drawn from the full list.
# aSyn UTR act = Activators working through SNCA 5'UTR binding (MLPCN); alpha-synuclein 5'UTR reporter, activators screen; activity score, % (tested at 7.5 µM), hits read low; 300,000 compounds, 7.1% hits; in the data active = activity score below about -60%
# * hit, by the source's call.
SMILES,aSyn UTR act
COc1ccccc1N1CCN(/N=C\c2ccc(C)o2)CC1,-98*
COc1ccc(NCc2nnc(SCC(=O)Nc3cc(C(F)(F)F)ccc3Cl)o2)cc1,-63*
O=C(/C=C\c1ccccc1)Nc1ccc(NC(=O)c2ccco2)cc1,-67*
CCOc1ccc2nc(NC(=O)CSc3nnc(-c4ccncc4)n3CC3CCCO3)sc2c1 (configuration not stated),-76*
O=c1c2ccccc2oc2nc(-c3ccco3)n(-c3ccccc3)c(=O)c12,-251*
COc1cccc(-c2nnc(SCc3cccnc3)o2)c1,-164*
COc1cc2ccccc2cc1C(=O)Nc1ccc(Cl)cn1,-111*
Cc1cc(OCc2cc(C(=O)N(C)C3CCOCC3)no2)cc(C)c1Cl,-128*
COc1ccc(CCNC(=O)C(=O)NCc2ccccc2)cc1OC,-82*
Cc1nnc2n1N=CC=C(c1ccccc1)S2,-94*
COC(=O)c1ccc(C)c(NS(=O)(=O)c2ccc(OC)cc2)c1,82
Nc1c(C(=O)Nc2ccc3c(c2)OCCO3)nnn1Cc1ccc(Br)cc1,-220*
Cc1nc2oc(C(=O)c3ccccc3)c(N)c2c2c1COC(C)(C)C2,-83*
O=C(N/N=C/c1cccc(F)c1)NC1CCCCC1,-76*
Cc1cc2ncc(-c3cccc(Cl)c3)cn2n1,-117*
CC(C)(C)C(=O)c1cnc(Nc2ccccc2Cl)s1,-146*
CC(=Nc1ccccc1)C1=C(O)CSC1=O,-95*
Cc1ccccc1S(=O)(=O)Oc1ccc2ccc(O)cc2c1,-131*
CCN1C(=O)/C(=C/C=C2/CCCN2C)OC1=S,-152*
CC(C)(C)c1ccc(OCc2ccc(C(=O)NN)o2)cc1,-107*
Cn1c(-c2cc3ccccc3oc2=O)nc2ccccc21,-97*
Clc1ccc(-c2cn3cccnc3n2)cc1Cl,-193*
COc1cccc(C(=O)Nc2ccc3c(c2)OCO3)c1OC,-128*
NS(=O)(=O)c1cccc(NC(=O)CCSc2ccccc2Cl)c1,-120*
O=C(/C=C/Nc1ccc(F)cc1)c1ccc(Br)cc1,-181*
SMILES,aSyn UTR act
Cc1ccc(Nc2cc(-n3cccn3)ncn2)c(C)c1,-170*
COCCNc1oc(/C=C/c2ccccc2)nc1C#N,-146*
C=CCNc1nc(-c2ccc3c(c2)OCCO3)cs1,-134*
CCC(=O)Nc1ccc(-c2ccc(N3CCC(C)CC3)nn2)cc1,-96*
O=C(Nc1ccc(N2CCOCC2)cc1)Nc1ccc2nc(-c3ccco3)c(-c3ccco3)nc2c1,112
NNc1nc2ccccc2c(=O)n1Cc1ccccc1,-133*
O=C(CSCCO)Nc1ccc(C2CCCCC2)cc1,-127*
COc1ccc(N(C(=O)c2ccco2)S(=O)(=O)c2cc(OC)ccc2OC)cc1,-113*
O=C(Nc1nc2c(s1)CN(Cc1ccccc1)CC2)C1CCC1,-108*
c1ccc2c(c1)NC1(CCCCCC1)n1c-2nc2ccccc21,-142*
CCCN1C(=O)S/C(=C/c2ccc(N3CCOCC3)o2)C1=O,-83*
Oc1ccccc1-c1cc(-c2ccccc2)no1,-133*
O=C(Nc1ccc(CN2CCOCC2)cc1)c1ccc(Br)cc1,-173*
Cc1ccc(-c2nc3ccccc3n3nnnc23)cc1,-249*
Cc1cc(NC(=O)c2noc3c2CCCC3)no1,-107*
O=C(/C=C/Nc1cccc(C(F)(F)F)c1)c1ccc(Oc2ncccn2)cc1,-94*
COc1ccc2cc(C(N)=O)c(=Nc3ccccc3)oc2c1,-90*
COc1ccc(C(=O)NCC(=O)N/N=C/C(C)=C/c2ccco2)cc1OC,-62*
O=C(/C=C/c1ccccc1)Nc1cccc(C(=O)O)c1,95
CC(=O)c1c(C)nc(-c2ccc(Cl)cc2)nc1N=CN(C)C,-128*
CN(CC(=O)Nc1ccccc1Cl)C(=O)COC(=O)c1nc(Cl)c(Cl)c(Cl)c1Cl,-129*
COc1ccc(C(=O)Nc2ccc3[nH]ccc3c2)cc1,66
CCCc1nnc(NC(=O)C23CC4CC(CC(C4)C2)C3)s1,-118*
CC1(C)CC(=O)c2cnc(N3CCc4ccccc4C3)nc2C1,-218*
Cc1nc(Nc2nc3c(c(=O)[nH]2)CCC3)nc2ccccc12,126
SMILES,aSyn UTR act
COc1ccc(C(=O)COC(=O)c2cc(=O)[nH]c3ccccc23)c(OC)c1,-131*
O=C(CSc1ncnc2c1oc1ccccc12)c1cccs1,-125*
C(=N\NC1=Nc2cccc3cccc1c23)/c1cccnc1,-258*
COc1ccc(C(=O)COC(=O)c2ccc(N(C)C)cc2)cc1,-64*
Fc1ccc(N2CCN(C3=Nc4cccc5cccc3c45)CC2)cc1,-173*
COc1cccc2sc(/N=C/N(C)C)nc12,-81*
CCCn1c(SCc2nc3ccccc3s2)n[nH]c1=O,-165*
CCN1CCN(C(=O)/C=C/c2c(F)cccc2Cl)CC1,-90*
CSc1nsc(SCC(=O)Nc2ccc(C(C)=O)cc2)n1,-262*
Cc1cc(C)n(-c2nc3c(c(=O)[nH]c(=O)n3C)n2CC(O)COc2ccc(Cl)cc2Cl)n1 (configuration not stated),73
O=C(/C=C/c1ccco1)NC(=S)Nc1ccccc1O,-121*
O=C(CC(Nc1ccccc1Cl)C(=O)O)c1ccccc1 (configuration not stated),-94*
COc1ccc(/C=C/C(=O)c2cc(F)ccc2OC(=O)c2ccccc2OC)cc1OC,68
CC(C)(C)c1ccc(-c2nc(NCc3cccnc3)c3ccccc3n2)cc1,-96*
O=[N+]([O-])c1ccc(Sc2n[nH]c(-c3ccccc3)n2)nc1,-73*
CCOC(=O)c1cnc2c(-c3ccccc3)cnn2c1C,-112*
Cc1ccc2nc(N3C(=O)CNC3=S)sc2c1,-68*
O=C(Oc1ccc(OC(=O)C2CCC2)cc1)C1CCC1,-65*
COc1cccc2cc(-c3cn4cccc(C)c4n3)c(=O)oc12,-154*
O=C(Nc1ccc2c(c1)OCCO2)c1ccccn1,88
Cc1ccc(C(=O)Nc2nnn(C)n2)cc1,-76*
CC(=O)c1ccc(NC(=O)N2CCc3ccccc3C2)cc1,-87*
CC(C)(C)c1nnc(NC(=O)c2cccs2)s1,-143*
Cn1c2ccccc2c2ncn(CCC3=CCCCC3)c(=O)c21,-158*
NC(=O)c1c(NC(=O)C2CCCO2)sc2c1CCCC2 (configuration not stated),-74*
SMILES,aSyn UTR act
CN1CCN(c2ccc(NC(=O)c3cc4ccccc4o3)cc2)CC1,-64*
COc1ccc(OCc2cc(C(=O)N(Cc3nccn3C)C(C)C)no2)c2ccccc12,-70*
O=C(/C=C/Nc1ccccc1C(=O)O)c1cccs1,-72*
Cc1ccc(NC(=O)/C(C#N)=C/c2ccc(C)s2)c(C)c1,-92*
CCN(CC)CCCNC(=S)N1CCN(c2nc(-c3ccc(F)cc3)cs2)CC1,133
CC(C)(C)c1cnnn1-c1ccc(NC(=O)c2ccc3c(c2)OCO3)cc1,-86*
Cc1ccc(C(=O)Nc2ccccc2C(=O)Nc2ccccn2)cc1Cl,-70*
Cc1cc(Cl)n2c(nc3ccccc32)c1C#N,89
Nc1c(C(=O)N/N=C/c2cccnc2)cnn1-c1ccccc1,-67*
CC1CCN(C(=O)c2cc3ccccc3c(=O)o2)CC1,-78*
N#CC1=C2C=Cc3ccccc3N2CCCC1=O,-74*
Nc1nc(-c2cc(O)ccc2[N+](=O)[O-])cc(-c2ccccc2)c1[N+](=O)[O-],-120*
C[n+]1cc[nH]c1SCC(=O)c1ccccc1,-72*
